In PubChem BioAssay AID750 (Sanford-Burnham Center for Chemical Genomics, 2007):
The campaign covered roughly 86,000 compounds. About 140 (0.16%) were called active.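 The calls were made as follows: active = activation factor of at least 2 for MT1-MMP transcription at 10 µM; inactive = the rest.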 The list comes from a sample in which actives are over-represented; it also holds similar structures and randomly drawn compounds.

Assay: MT1-MMP promoter reporter activation – cell-based, luciferase luminescence, primary screen (AID 750)
Conditions: HT1080 MT1-MMP promoter luciferase reporter, overnight, at 10 µM, stronger effect = higher value

Row | SMILES | activation factor
1 | COc1ccc(/C(O)=C2/C(=O)C(=O)N(CC3CCCO3)C2c2ccc(OC)c(OC)c2)cc1 (stereo not given) | 1.3 (inactive)
2 | O=C1C2N=NN(CC(=O)N3N=C(c4cccc5ccccc45)CC3c3ccccc3)C2C(=O)N1c1ccccc1 (stereo not given) | 1.2 (inactive)
3 | Cc1ccc(S(=O)(=O)NC(=O)COc2ccccc2C)cc1 | 1.2 (inactive)
4 | CCOn1c(SC(C)C)nc2ccccc2c1=O | 1.1 (inactive)
5 | CC1CN(S(=O)(=O)c2ccccc2)C(C)CN1S(=O)(=O)c1ccccc1 (stereo not given) | 1.3 (inactive)
6 | Cn1c(C(=O)OC(C(=O)NC2CCCCC2)c2ccccn2)cc2sccc21 (stereo not given) | 1.2 (inactive)
7 | OC(C#CCN1CCOCC1)(c1ccccc1)C1CCCCC1 (stereo not given) | 1.1 (inactive)
8 | O=C(CCc1ccccc1)NCC#CC(O)c1ccc(Br)cc1 (stereo not given) | 1.2 (inactive)
9 | COC(=O)C1CCN(CC(N)=O)CC1 | 1.1 (inactive)
10 | Cc1cc(Oc2ccccc2)nc(N2CCOCC2)n1 | 1.1 (inactive)
11 | CC1(C)N=C(c2ccccn2)C(C)(C)N1O | 1 (inactive)
12 | O=S(=O)(c1ccc(Br)cc1)n1ccc2ccccc21 | 1.1 (inactive)
13 | COc1ccc(C)cc1S(=O)(=O)Nc1cccc(Cl)c1Cl | 1.1 (inactive)
14 | Cc1ccc(S(=O)(=O)c2c(COC(=O)c3cccc(Cl)c3)c(-c3ccccc3)nn2C)cc1 | 1.1 (inactive)
15 | CC(C)CNC(=O)CC(c1ccccc1)c1c(O)ccc2ccccc12 (stereo not given) | 1 (inactive)
16 | CN(C)S(=O)(=O)c1ccc(NC(=O)COC(=O)c2n[nH]c3ccccc23)cc1 | 1.3 (inactive)
17 | c1ccc2[nH]c(NCCN3CCOCC3)nc2c1 | 1.1 (inactive)
18 | CCCCCOC(=O)c1ccc(N2C(=O)C3C4C=CC(C4)C3C2=O)cc1 (stereo not given) | 1.2 (inactive)
19 | CCN(CC)C(=O)CSc1nc2ccccc2n1CC(=O)N1CCN(c2ccccc2OC)CC1 | 1.1 (inactive)
20 | CCn1c(SCC(=O)Nc2nc(C)cs2)nnc1C(C)NC(=O)c1ccccc1 (stereo not given) | 1.3 (inactive)
21 | Cc1ccc(S(=O)(=O)NCCN2CCOCC2)cc1C | 1.1 (inactive)
22 | COc1ccc(CNc2ccc3c(c2)CCC3)cc1OC | 1.1 (inactive)
23 | CC1(C)Cc2cccc(OCC(N)=O)c2O1 | 1.2 (inactive)
24 | CCOc1ccc(C(=O)NC(C(=O)NCc2ccccn2)C(C)C)cc1 (stereo not given) | 1.3 (inactive)
25 | O=C(CC12CC3CC(CC(C3)C1)C2)Nc1ccc2c(c1)COC2=O | 1 (inactive)

Row | SMILES | activation factor
26 | Cc1ccc2c(c1)c1ncnc(N3CCc4ccccc4C3)c1n2C | 2 (active)
27 | OC(CN=c1sc2ccccc2n1CC(O)COc1ccccc1)COc1ccccc1 (stereo not given) | 1.4 (inactive)
28 | COc1ccccc1NC(=O)/C=C/C(N)=O | 1.3 (inactive)
29 | Cc1ccccc1-n1nc(C)c2cc(C(=O)NC3CC3)sc21 | 1.1 (inactive)
30 | COc1ccc(Br)cc1CN1CCN(C(=O)c2cccc(OC)c2OC)CC1 | 1.1 (inactive)
31 | COc1cc(C)c(C(C)C)cc1S(=O)(=O)n1ccnc1 | 1.2 (inactive)
32 | CCCc1noc2c1/C(=N\O)CCC2 | 1.1 (inactive)
33 | O=C(O)CSCc1ccc(C(=O)O)o1 | 1.2 (inactive)
34 | CCN1CCCC1Cn1cnc2c([nH]c3cc(OC)ccc32)c1=O (stereo not given) | 1.1 (inactive)
35 | COc1ccc(C)cc1NC(=O)CCS(=O)(=O)c1cccc2nonc12 | 1 (inactive)
36 | Cc1cc(C)n(-c2c(F)c(F)c(COC(=O)c3ccccc3)c(F)c2F)n1 | 1.1 (inactive)
37 | Cc1ccc(-n2cc3ccc([N+](=O)[O-])cc3n2)cc1 | 0.9 (inactive)
38 | C=CCn1c(SCc2c(C)noc2C)nc2sc3c(c2c1=O)CCC(C)C3 (stereo not given) | 0.6 (inactive)
39 | COc1ccc(N2CCN(C(=O)CNC(=O)c3ccc(C(C)(C)C)cc3)CC2)cc1 | 1.1 (inactive)
40 | COc1ccc(C2C(C(C)=O)=C(O)C(=O)N2Cc2cccnc2)cc1 (stereo not given) | 1.2 (inactive)
41 | CCCNC(=O)CN(Cc1ccccc1F)S(=O)(=O)c1ccc(C)cc1 | 1.3 (inactive)
42 | COc1ccc(C(=O)NN(C)c2nc(-c3ccccc3)cc(C)c2S(C)(=O)=O)cc1 | 1.1 (inactive)
43 | Cc1ccc(OCC(=O)N2CCN(C(=O)c3cccnc3)CC2)cc1 | 1 (inactive)
44 | C=C(Cl)COC(=O)C1C2C=CC(C2)C1C(=O)O (stereo not given) | 1.1 (inactive)
45 | COC(=O)C1=C(C)N=C2SC(C)C(=O)N2C1/C=C/c1ccccc1 (stereo not given) | 1.1 (inactive)
46 | O=C(CCn1c(SCC(=O)c2ccccc2)nc2ccccc2c1=O)NCc1ccc(F)cc1 | 1.1 (inactive)
47 | COc1ccc(-c2oc(/N=C/N3CCCC3)c(C#N)c2-c2ccc(OC)cc2)cc1 | 1.1 (inactive)
48 | CCOc1ccc(NC(=O)c2ccccc2NS(C)(=O)=O)cc1 | 1.3 (inactive)
49 | Cc1ccn(C(CC(=O)c2ccc(Br)cc2)C(=O)O)n1 (stereo not given) | 1.1 (inactive)
50 | COc1ccc(C(=O)Cc2cnn(-c3ccccc3)c2)c(O)c1 | 1.3 (inactive)

Row | SMILES | activation factor
51 | Cc1ccc(-n2nc3cc(C)c(NC(=O)c4cccnc4)cc3n2)cc1 | 1.5 (inactive)
52 | Cc1ccc(C(=O)N2CCCC2)c(F)c1F | 1.2 (inactive)
53 | CCOC(=O)c1c(C)nc2c(c1C)c(=O)oc1ccccc12 | 1.1 (inactive)
54 | Cc1nn(C(C)CC(=O)O)c(C)c1C (stereo not given) | 1.2 (inactive)
55 | COc1ccc(/C=N/Nc2nc3ccccc3o2)cc1OC | 1.7 (inactive)
56 | CCOC(=O)C1=C(C)NC(=O)NC1c1ccccc1 (stereo not given) | 1.1 (inactive)
57 | COc1ccc(N(CC(=O)NC2CCCCC2)C(=O)CNC(=O)c2ccco2)c(OC)c1 | 1.2 (inactive)
58 | O=C(Nc1nncs1)c1cccc(S(=O)(=O)N2CCCCC2)c1 | 1 (inactive)
59 | CCOc1ccc(-c2nc(C)sc2CC(=O)O)cc1 | 1 (inactive)
60 | C=C(C)C(=O)Nc1cccc(C(C)=O)c1 | 1.3 (inactive)
61 | CCOC(=O)c1[nH]c(C)c(C(=O)OCC(=O)N2c3ccccc3CC2C)c1C (stereo not given) | 1 (inactive)
62 | Cn1c(Cc2cccc3ccccc23)nnc1SCC(=O)N1CCN(c2cccc(Cl)c2)CC1 | 1.1 (inactive)
63 | O=c1[nH]c(SCc2ccccc2)nnc1-c1ccccc1 | 1.1 (inactive)
64 | c1ccc(CCn2nnnc2CN2CCN(C3CCCC3)CC2)cc1 | 1.1 (inactive)
65 | CN(C)c1nc(N)nc(CSc2ccccn2)n1 | 1.1 (inactive)
66 | CCOc1ccc(NC(=O)CN(C)CC(=O)Nc2cccc(Cl)c2C)cc1OCC | 0.9 (inactive)
67 | CCS(=O)(=O)Nc1ccc(C2=NN(S(=O)(=O)c3ccc(F)cc3)C(c3ccco3)C2)cc1 (stereo not given) | 1.1 (inactive)
68 | O=C(NCCc1ccccc1)c1ccc(OCCOc2ccccc2)cc1 | 1 (inactive)
69 | OC(COCCC12CC3CC(CC(C3)C1)C2)CN1CCCCC1 (stereo not given) | 1.1 (inactive)
70 | Cc1ccc2c(c1)c1ncn(CCC3=CCCCC3)c(=O)c1n2C | 1.3 (inactive)
71 | COc1ccc(C2=Nc3cc(C)ccc3OC2)cc1 | 0.9 (inactive)
72 | O=C(Nc1nnc(SCc2c(Cl)cccc2Cl)s1)C1CCCO1 (stereo not given) | 1.2 (inactive)
73 | CN1CCN(C(=O)Cn2c(C(F)(F)F)nc3ccccc32)CC1 | 1.2 (inactive)
74 | Cc1cc(C)n(-c2nc(O)cc(=O)[nH]2)n1 | 1 (inactive)
75 | CN(Cc1nc2ccccc2c(=O)[nH]1)Cc1cc(=O)oc2ccc3ccccc3c12 | 1 (inactive)

Row | SMILES | activation factor
76 | O=C(Cc1ccc(-n2c(=O)[nH]c3ccccc3c2=O)cc1)N1CCN(c2cccc(Cl)c2)CC1 | 1 (inactive)
77 | COc1ccc(NC(=O)Cn2c(=O)n(Cc3ccco3)c(=O)c3ccccc32)cc1 | 1 (inactive)
78 | NC(=O)c1ncc(C(F)(F)F)cc1Oc1ccc(F)cc1 | 1.1 (inactive)
79 | COC(=O)c1ccc(S(=O)(=O)N2CCC(c3nc4ccccc4o3)CC2)cc1 | 1.1 (inactive)
80 | COc1ccc(CN(C(=O)CSc2nnc(-c3ccc(OC)c(OC)c3)o2)c2ccc(F)cc2)cc1 | 1.2 (inactive)
81 | CC(C)C[C@@H](N)c1nnc(SCC(=O)c2ccc(Cl)cc2)o1 | 1.1 (inactive)
82 | N#Cc1ccc(C=NC(c2ccccc2)c2ccccc2)cc1 | 1.2 (inactive)
83 | COC(=O)c1ccc(C(NC(=O)OCc2ccccc2)/C(C)=C/[C@@H](C)C(=O)NCc2ccc(OC)c(OC)c2)cc1 (stereo not given in full) | 1.4 (inactive)
84 | CCOC(=O)CN1C(=O)C(=O)c2cc(C)ccc21 | 1.1 (inactive)
85 | CC(C)NC(=O)CSc1nnc(COc2ccccc2Cl)o1 | 1.1 (inactive)
86 | COC(=O)[C@@]1(Cc2ccccc2)C=C[C@@H](C)N1 | 1.2 (inactive)
87 | CC1=NN(/C(=N\c2nnc(C)s2)Nc2ccccc2)[C@H](c2ccc(C)cc2)S1 | 1.1 (inactive)
88 | CCOC(=O)C1=C(CCc2ccccc2)NC(=O)NC1c1ccc2ccccc2c1 (stereo not given) | 1.4 (inactive)
89 | CCCNC(=S)N1CCC(NC(=O)C23CC4CC(CC(C4)C2)C3)CC1 | 1.2 (inactive)
90 | COc1ccc(CN(Cc2ccco2)S(=O)(=O)c2ccc(S(=O)(=O)N3CCCC3)cc2)cc1 | 1 (inactive)
91 | O=C1/C(=C\Nc2ccccc2)CCN1c1ncccn1 | 1.9 (inactive)
92 | O=C(CN1CCN(C(=O)c2ccco2)CC1)Nc1ccc2c(c1)OCO2 | 1.4 (inactive)
93 | CCCCNS(=O)(=O)c1ccc(S(=O)(=O)n2cnc3ccccc32)cc1 | 1.1 (inactive)
94 | CC(C)OC(=O)CN1C(=O)C(=O)c2ccccc21 | 1.3 (inactive)
95 | COc1ccc(C2=NOC3(CC(=O)N(c4ccc(C)cc4)C3=O)C2)cc1 (stereo not given) | 1.2 (inactive)
96 | CC1=NN(C(C)C)C(=O)C1 | 1.2 (inactive)
97 | O=C(CSC1=Nc2ccccc2C2=NC(CC(=O)NCc3ccco3)C(=O)N12)NCc1ccco1 (stereo not given) | 1.1 (inactive)
98 | COc1ccc(NC(=O)CSc2nc(NS(=O)(=O)c3ccc(C)cc3)cc(=O)[nH]2)cc1 | 1.3 (inactive)
99 | C=C(C)CNC(=S)/N=c1\scc(C)n1CC | 1.3 (inactive)
100 | Cc1cc(NC(=O)CN2CCCC(C)C2)n(-c2nc3ccccc3s2)n1 (stereo not given) | 1.2 (inactive)
